Bioassay records (PubChem BioAssay)
ELG1 DNA repair = ELG1-dependent DNA repair inhibition; HEK293T ELG1-luciferase reporter, luminescence, 16 h; DNA damage induced by 5-fluorouridine; Potency, µM (doses to about 46.1 µM), most hits filed as inhibitors; hit rate 2.3% among 330,000; AID 504467; further: nearly all actives have a fitted effect of over 55% in size
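DMSO vehicle served as the neutral condition. Each well held 2,000 cells given 5-fluorouridine plus compound; after 16 hr at 37 °C/5% CO2, ONE-Glo was added and luciferase measured 30 min later.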
FLuc counter = counter-screen for miR-21 project: firefly luciferase inhibitors or activators. Potency, µM (top dose mostly 57.5 µM), actives largely listed as inhibitors. purified FLuc, Km substrates, luminescence inhibition. P08659. AID 588342. hit rate 6.9% among 360,000; further: nearly all actives have a fitted effect of over 55% in size
Target sequence (P08659 whole entry, looked up): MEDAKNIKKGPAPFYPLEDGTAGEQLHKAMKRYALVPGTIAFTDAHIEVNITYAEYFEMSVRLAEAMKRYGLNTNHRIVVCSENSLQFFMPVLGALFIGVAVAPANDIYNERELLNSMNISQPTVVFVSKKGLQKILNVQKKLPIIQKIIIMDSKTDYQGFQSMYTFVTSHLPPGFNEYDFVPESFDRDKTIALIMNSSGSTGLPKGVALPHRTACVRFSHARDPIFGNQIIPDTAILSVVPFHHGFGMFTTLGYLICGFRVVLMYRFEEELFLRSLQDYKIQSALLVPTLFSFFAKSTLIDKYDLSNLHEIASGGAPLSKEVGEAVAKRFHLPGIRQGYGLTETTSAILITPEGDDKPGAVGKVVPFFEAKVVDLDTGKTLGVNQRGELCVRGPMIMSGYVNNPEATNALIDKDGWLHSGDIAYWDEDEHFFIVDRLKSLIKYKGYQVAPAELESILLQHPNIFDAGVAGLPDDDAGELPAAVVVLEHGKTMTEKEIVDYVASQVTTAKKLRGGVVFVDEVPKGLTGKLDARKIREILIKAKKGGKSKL
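Purified P. pyralis luciferase, 10 nM final, with Km-level 10 uM D-luciferin and 10 uM ATP in 50 mM Tris acetate pH 7.5, 10 mM Mg acetate, 0.01% Tween-20, 0.05% BSA; 6-point qHTS titration about 60 µM downward; luminescence read.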
ELG1 genotoxic = inducers of genotoxicity in HEK293T ELG1-luciferase cells | HEK293T ELG1-luciferase reporter, luminescence, 16 h | Potency, µM (doses to about 46 µM), usual class: activators | hit rate 1.3% among 330,000 | AID 504466; further: nearly all actives have a fitted effect of over 60% in size
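Genotoxic stress is detected as increased luminescence from luciferase-tagged ELG1 in HEK293T cells, measured with ONE-Glo after a 16 hr treatment at 37 °C.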
NPC1 promoter act = activators of NPC1 promoter; Huh7 NPC1 promoter luciferase reporter, 24 h; Potency, µM (highest dose often 9.22 µM), most hits filed as activators; hit rate 2.4% among 320,000; further: nearly all actives have a fitted effect of over 60% in size
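Stable NPC1-promoter luciferase Huh7 line; cpd (DMSO) 24 h, 37 °C, 5% CO2; Amplite luciferase reagent 10 min RT; luminescence readout. qHTS format.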
SMN2 splice enh = SMN2 splice variant enhancement; Potency, µM (top dose mostly 46.1 µM), most hits filed as activators; HEK293 SMN2-luciferase splicing reporter, luminescence, 30-36 h; hit rate 2.8% among 210,000; AID 1458; further: nearly all actives have a fitted effect of over 55% in size
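HEK293 cells carry an SMN2 minigene-luciferase reporter in which exon 7 inclusion puts luciferase in frame. Cells were seeded at 2000 cells/well, attached for 10-12 hours, then exposed to compounds for 30-36 hours at 37C before ONE-Glo luminescence.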
Rab9 prom act = Rab9 promoter activation; Potency, µM (series often up to 9.22 µM), most hits filed as activators; Huh7 Rab9 promoter-luciferase reporter, luminescence, 24 h; hit rate 2.8% among 320,000; further: nearly all actives have a fitted effect of over 60% in size
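Using Huh7 cells stably transfected with Rab9 promoter–luciferase, compounds were incubated 24 h at 37 °C, 5% CO2; luciferase luminescence was read 10 min after reagent addition.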
Numbers stand for hits; – = inactive; ? = inconclusive; · = no result shown; [ ] = another dose, or the depositor's remark. This is a sample that favours compounds with a hit; in the whole collection about 9.2% have one here. The call rests on the fitted dose curve; in most records, active means well fitted curve in the direction sought with a large enough effect; inconclusive means small, poorly fitted or top-dose-only effect, or another doubt; inactive means no such curve, though single readings can be large; an effect the other way counts as inactive or inconclusive.

SMILES	ELG1 DNA repair	FLuc counter	ELG1 genotoxic	NPC1 promoter act	SMN2 splice enh	Rab9 prom act
Cn1nc(-c2ccccc2F)c2cc(C(=O)Nc3ccc4c(c3)OCCO4)sc21	?	9.53µM	–	–	–	–
Cc1noc(C)c1S(=O)(=O)N1CCCC(C(=O)Nc2ccc(Cl)cn2)C1 (centres undefined)	16µM	–	–	–	–	–
CC(=O)Nc1ccc(NS(=O)(=O)c2ccccc2)c2ccccc12	–	–	–	–	·	–
CC(Oc1ccc(Cl)cc1Cl)C(=O)Nc1ncccn1 (centres undefined)	?	?	–	–	–	–
CN(C)c1ccc(NC(=O)Cn2cc(S(=O)(=O)Cc3ccccc3Cl)c3ccccc32)cc1	·	9.5µM	·	·	·	·
COc1cc(OC)cc(C(=O)Nc2ccc(-n3cnnn3)c(C)c2)c1	?	15µM	?	?	–	?
CC(OC(=O)c1nc(Cl)ccc1Cl)C(=O)Nc1ccccc1F (centres undefined)	–	–	–	–	·	–
COc1cccc(C(=O)N2CCCC(Nc3ccc(C)c(C)c3)C2)c1 (centres undefined)	–	–	–	–	·	–
Cc1nn2c(NCc3ccccn3)cc(C(C)C)nc2c1-c1ccccc1	?	–	–	–	·	–
COc1ccc(NC(=O)c2scc(S(=O)(=O)C(C)C)c2N)cc1	?	6µM	?	2.5µM	·	1.1µM
Cc1cc(O)c(C=Nc2ccc(N3CCOCC3)cc2)c(C)c1Cl	–	4.78µM	–	–	·	–
Cc1ccc(S(=O)(=O)N(C)C)cc1NC(=O)COC(=O)/C=C/c1cnc2ccccc2n1	–	17µM	–	–	–	–
COC(=O)CNC(=O)Nc1cc(C(=O)NCc2ccc(C)cc2)ccc1N1CCCC1	·	–	·	·	·	·
c1ccc(CN2CCC(=NNc3nc4ccccc4[nH]3)CC2)cc1	–	19µM	–	–	–	–
COc1cccc(C2CC(=O)Nc3c2c(=O)[nH]c2ncnn32)c1OC (centres undefined)	·	–	·	·	–	·
CS(=O)(=O)c1ccc2nc(NC(=O)c3ccc(NS(=O)(=O)c4cccc([N+](=O)[O-])c4)cc3)sc2c1	–	11µM	–	–	·	–
COc1ccccc1NC(=O)c1cc2n(n1)C(C(F)(F)F)CC(c1ccc3c(c1)OCO3)N2 (centres undefined)	16.4µM	–	–	–	–	–
O=C(COC(=O)c1ccc2c(c1)OCCO2)NCCc1ccccc1	–	·	–	·	·	·
CCCCN=C(C)c1c(O)c2ccccc2oc1=O	?	19µM	?	?	?	3.98µM
COc1ccccc1NC(=O)C(Cc1ccccc1)NS(=O)(=O)c1cccc2nsnc12 (centres undefined)	·	–	·	·	–	·
O=C(O)COc1ccccc1/C=N/NC(=O)c1cc(-c2ccc(F)cc2)nc2ccccc12	?	1.9µM	–	–	–	–
COc1cc(-c2csc(C)n2)ccc1O	–	–[2.3 µM]	–	–	–	–
CCN(c1ccc(NC(=O)COC(=O)c2ccc3ccccc3n2)cc1)C(C)C	–	15µM	–	–	–	–
Cc1cc(/C=C(\C#N)C(=O)Nc2ccccc2F)c(C)[nH]1	?	2.1µM	?	1.1µM	·	0.56µM
Cc1cc(C)nc(N2CCCC(C(=O)NCC(c3ccccc3)c3ccccc3)C2)n1 (centres undefined)	23µM	–	–	–	–	–
SMILES	ELG1 DNA repair	FLuc counter	ELG1 genotoxic	NPC1 promoter act	SMN2 splice enh	Rab9 prom act
Cc1cc(C)n(-c2nc(C(=O)O)cs2)n1	–	–	–	–	–	–
Cn1c(SCC(=O)Nc2ccc(N3CCOCC3)cc2)nnc1C1CC1	–	?	–	–	·	–
COc1ccc(CNC(=O)Cc2c(C)c3cc4c(C)coc4c(C)c3oc2=O)cc1	·	–	·	·	–	·
CCOC(=O)c1c(C)[nH]c(N=Nc2cccc(OC)c2)c1C	?	1.7µM	?	1.8µM	14µM	1.1µM
CC(=O)N(Cc1cccnc1)c1cccc(-c2nc3ccccc3s2)c1	?	–	–	–	·	–
CCCCc1nc2c(c3c1C[C@H](C)OC3)CN(C(=O)c1cc(I)ccc1F)CC2	·	·	·	·	–[9.22 µM]	·
Cc1cccc(/C(N)=N/OC(=O)c2ccoc2C)c1	?	3.79µM	?	1.12µM	·	1.26µM
FC(F)(F)c1nc(-c2cccs2)ncc1-c1nnnn1-c1ccc(Cl)cc1	21µM	–	–	–	–	–
N#C/C(=C\c1coc2ccc(O)cc2c1=O)C(=O)Nc1nc2ccccc2s1	?	?	–	–	·	–
Clc1ccc2[nH]c(-c3ccccc3)cc2c1	?	11µM	?	3.2µM	?	2.5µM
CSc1ccc(S(=O)(=O)Nc2ccc3c(c2)NC(=O)CC3)cc1	8.2µM	–	–	–	–	–
O=C(N/N=C/c1oc(O)c2ccccc12)c1ccccc1O	–	10.7µM	–	–	–	–
Cc1cc(C(=O)Nc2cnc3ccccc3c2)ccc1[N+](=O)[O-]	?	?	?	1.4µM	13µM	2.2µM
C=CCn1c(C)cc(C(=O)CSc2nnc(-c3cccc(S(=O)(=O)N(CC)CC)c3)o2)c1C	16µM	?	–	–	·	–
Cc1cc(NS(=O)(=O)c2ccc(NC(=O)/C=C/c3ccccc3Cl)cc2)no1	–	8.5µM	–	–	·	–
NC1C(O)OC(CO)[C@@H](O)[C@@H]1O[C@H]1O[C@@H](C(=O)O)C(O)C(O)C1O (some centres undefined)	·	·	·	·	–	·
CC(=O)Nc1ccc(-c2csc(NNC(=O)c3ccc(C)cc3)n2)cc1	–	–	–	–	–	–
Cc1ccc(OCC(=O)N/N=C\c2cccs2)c([N+](=O)[O-])c1	?	12µM	–	–	–	–
CC1=CC(=C2C(=O)c3ccccc3C2=O)C=C(C)N1C	?	12µM	?	2.5µM	–	2.5µM
O=C(Nc1ccc(F)cc1)c1ccc2c(=O)n3c(nc2c1)CCCCC3	?	13µM	?	3.2µM	·	4.5µM
Fc1ccc(-n2nnc(-c3nccs3)n2)cc1	?	3.4µM	3.7µM	0.5µM	·	0.5µM
CCOC(=O)CNC(=O)CSc1nc(-c2ccc(C)cc2)ns1	–	12µM	–	–	–	–
CCN(CC1CCCO1)C(=O)c1cc(COc2cc(C)c(Cl)c(C)c2)on1 (centres undefined)	?	13.5µM	?	3.16µM	·	2.24µM
Cc1ccc(NC(=O)c2cc3c(=O)n(Cc4ccco4)ccc3nc2C)cc1C	·	–	·	·	·	·
CCCOc1ccc(C2c3c(-c4ccccc4O)n[nH]c3C(=O)N2CCCOCC)cc1OCC (centres undefined)	·	–	·	·	–	·
Cc1noc(C)c1C(=O)N1CCC2(CCCN(C(=O)NC(C)C)C2)CC1	·	·	·	·	–	·
O=C(/C=C/c1ccc[nH]1)c1ccc(F)cc1	?	12µM	?	–	?	–
N/C(=N\OC(=O)c1ccccc1Cl)c1ccccn1	?	0.15µM	0.52µM	0.35µM	?	0.63µM
O=C(O)Cn1cc(/C=C2\SC(=O)N(c3ccccc3)C2=O)c2ccccc21	?	12µM	–	–	–	–
